In all, about 18,000 sequences were measured (“log2 normalized intensity”: median about 0.36, highest 2% from about 7.3 on). This excerpt belongs to a sample that is enriched for the highest values.
Each sequence was assayed against T1, HNF4alpha8 (COS-7 nuclear extract) (Homo sapiens, UniProt P41235-5 1-452) (assay: protein-binding microarray; COS-7 nuclear extract on double-stranded Agilent 4x180k PBM; binding buffer, salt, pH and temperature not given in the material; high values mean tight binding). Details: chain copies: 2; label: 3' end of strand 1 on the slide; dsDNA, one strand shown.
T1 sequence: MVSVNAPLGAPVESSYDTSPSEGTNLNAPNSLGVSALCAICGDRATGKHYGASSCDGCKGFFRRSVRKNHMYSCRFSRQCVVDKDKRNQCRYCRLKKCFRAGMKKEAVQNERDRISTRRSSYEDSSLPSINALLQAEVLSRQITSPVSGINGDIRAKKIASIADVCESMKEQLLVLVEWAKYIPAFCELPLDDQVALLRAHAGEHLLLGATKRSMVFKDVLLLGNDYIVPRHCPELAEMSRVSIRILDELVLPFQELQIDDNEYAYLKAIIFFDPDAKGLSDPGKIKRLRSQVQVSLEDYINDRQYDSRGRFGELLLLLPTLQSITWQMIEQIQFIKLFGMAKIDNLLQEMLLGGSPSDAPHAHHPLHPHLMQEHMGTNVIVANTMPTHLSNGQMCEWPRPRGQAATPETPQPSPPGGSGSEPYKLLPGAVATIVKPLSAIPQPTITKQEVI
Procedure, shortened: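 Nuclear extracts came from COS-7 cells transiently transfected by CaPO4 with a human HNF4α isoform expression vector. They were applied to a custom Agilent SurePrint G3 4x180k array of ~60-nt oligonucleotides, made double-stranded, with ~44,000 test sequences spotted in quadruplicate. Bound HNF4α was imaged at 2-µm resolution on an Agilent G2565CA scanner. Binding signal was taken as background-corrected, normalized gProcessedSignal from Agilent software.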

| Sequence | binding signal [log2 normalized intensity] |
| --- | --- |
| GTCAAACAAAAGAAAATGTGCCCTTTGGACGCCTAGGGAGATTAGAGTATCGGTCGA | 7.26 |
| GTTTACTCATGTGGTCCTAAGACTGACCTTGCCTAGGGAGATTAGAGTATCGGTCGA | 4.61 |
| AGTATATTGGCTTGGCTGTGTCCCTTGACCGCCTAGGGAGATTAGAGTATCGGTCGA | 3.67 |
| CTTTTTGACCTTGCAGTGGCAAGGCAAAAGGCCTAGGGAGATTAGAGTATCGGTCGA | 2.28 |
| GATGTTGGGAGGAGTGGACTTTGATCTCAGGCCTAGGGAGATTAGAGTATCGGTCGA | 9.38 |
| CTGCAGATTGACTCAGGCATTCTGACCTTTGCCTAGGGAGATTAGAGTATCGGTCGA | 7.32 |
| AAAGGTCACCAGTGAGCCAAGGTACCCTGGGCCTAGGGAGATTAGAGTATCGGTCGA | 1.29 |
| TATTTAGACTCAGCATGTCTTCTGACCTTTGCCTAGGGAGATTAGAGTATCGGTCGA | 7.33 |
| GGTTGCACTCTGGTGCCCTCTGAGTGTTTGGCCTAGGGAGATTAGAGTATCGGTCGA | 2.54 |
| AGACTGGTTTGCACAGGTTACACAGTATGTGCCTAGGGAGATTAGAGTATCGGTCGA | -0.754 |
| CTGCTTCGGCCTTTGACCTCGTGATAACGAGCCTAGGGAGATTAGAGTATCGGTCGA | 5.83 |
| TATGCTTTTATTTAACTTCTGGGGGCAAGGGCCTAGGGAGATTAGAGTATCGGTCGA | 2 |
| ATGCCCAAATGAATAATCCCCTCCTGGACTGCCTAGGGAGATTAGAGTATCGGTCGA | 3.33 |
| GAATTTGGACTTTGCACTAAAAGCCATGAGGCCTAGGGAGATTAGAGTATCGGTCGA | 6.28 |
| GGTCAGCAATGTGGACTTTGTCCTGTGGGCGCCTAGGGAGATTAGAGTATCGGTCGA | 8.67 |
| CACACTGCAGCAAAACTTTAGGACTTTGAAGCCTAGGGAGATTAGAGTATCGGTCGA | 4.12 |
| CTTATAAATCTTCAACTGGAGGATAAAGTTGCCTAGGGAGATTAGAGTATCGGTCGA | 1.09 |
| AAGGACAAAGGTCATGTTTTCAAACAATGAGCCTAGGGAGATTAGAGTATCGGTCGA | 5.49 |
| ACCGTAAATGCATTATTGCACTGTGCTTTGGCCTAGGGAGATTAGAGTATCGGTCGA | 1.3 |
| CATTCACATGACCTTTGTCCGTTCCTGCCTGCCTAGGGAGATTAGAGTATCGGTCGA | 6.63 |
| GGTCCTAAGACTAACCTTTGACCATCCACGGCCTAGGGAGATTAGAGTATCGGTCGA | 6.44 |
| CCTTTGACCTTCGGCTTCCCCAGAGAAAGAGCCTAGGGAGATTAGAGTATCGGTCGA | 3.38 |

| Sequence | binding signal [log2 normalized intensity] |
| --- | --- |
| CCTGAAGGGTGTTGTGGAATGTGCTTGGACGCCTAGGGAGATTAGAGTATCGGTCGA | 2.16 |
| AAGAAACTCGTGGCATTTTTGCCCCTGCCCGCCTAGGGAGATTAGAGTATCGGTCGA | 3.61 |
| TTTTCTTGGACTTTGGTCATCCTTTACTTTGCCTAGGGAGATTAGAGTATCGGTCGA | 6.91 |
| TACTTTGGACTGGGGACCTGGTCTGAGATAGCCTAGGGAGATTAGAGTATCGGTCGA | 1.25 |
| GAACATGGACTTTGAACCTCTCTTCTTTTTGCCTAGGGAGATTAGAGTATCGGTCGA | 7.93 |
| TACTTTGCTTCCAAGTTATGCAGACCTTTGGCCTAGGGAGATTAGAGTATCGGTCGA | 2.66 |
| ATCTTATCAGCAAGGGCATTTGCGTAGGCTGCCTAGGGAGATTAGAGTATCGGTCGA | -0.794 |
| GCTCCTGTTCCTTTGTTACACTGGCTGCCCGCCTAGGGAGATTAGAGTATCGGTCGA | 2.08 |
| CTTTGACACAGGCGACCTTCGCTCGGCTCGGCCTAGGGAGATTAGAGTATCGGTCGA | 4.27 |
| GGGACTAGCCTTATCTCAGATGAGACTTTGGCCTAGGGAGATTAGAGTATCGGTCGA | 2.03 |
| CCACTAGAGAGACCGTCCCTGGGTACAACTGCCTAGGGAGATTAGAGTATCGGTCGA | 1.33 |
| CCTCCATTAACTAACCTTTGAACCAGATGGGCCTAGGGAGATTAGAGTATCGGTCGA | 5.69 |
| CCCCACCCCCACTGCCTGACCCCAAGTAATGCCTAGGGAGATTAGAGTATCGGTCGA | 7.09 |
| CCCTTTAGTGCCTGGATCTTGGAACAGGTCGCCTAGGGAGATTAGAGTATCGGTCGA | 1.97 |
| CTGGAGTCCAAAGGTCAGCAAGCCTGGAGTGCCTAGGGAGATTAGAGTATCGGTCGA | 7.44 |
| TTTGAAGGTTAAAGTCCATTTTTGAGGACCGCCTAGGGAGATTAGAGTATCGGTCGA | 6.47 |
| AACCCCTTTTCAATTCCTTATCTCGTTCTGGCCTAGGGAGATTAGAGTATCGGTCGA | 0.721 |
| TGAGACTTTCCTGTTGGGGAGCAAAGGTTAGCCTAGGGAGATTAGAGTATCGGTCGA | 6.1 |
| GGGCAGCAAACCTACCTGAACTTTGCCCCAGCCTAGGGAGATTAGAGTATCGGTCGA | 8.83 |
| ACCTTTGTCCTCATTGAGCCCTCCCCTTGTGCCTAGGGAGATTAGAGTATCGGTCGA | 4.38 |
| AGGAGTGTCTTTCTCCTTGAACACAGTGTTGCCTAGGGAGATTAGAGTATCGGTCGA | 1.24 |

Reference: publication PMC10726135, “HNF4α isoforms regulate the circadian balance between carbohydrate and lipid metabolism in the liver”
